Test results as given in PubChem BioAssay AID1159580 (chemical genetic matrix, 2015).
The campaign covered roughly 5,500 compounds. About 2,000 (36%) were called active. Another 18% or so got no clear call; they are omitted. Cut-off read from the data, not from the text of the source: active = normalized growth mostly below about 0.91 (no sharp cut-off); inconclusive = no clear call, values can overlap the other calls; inactive = mostly above about 0.92. The list shows a part of the results.

Assay: chemical genetic growth profiling, strain panel (AID 1159580);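 note: tested at 20 µM; growth read once vehicle control cultures reached saturation at 30 °C; 1 = growth at the plate median or of vehicle wells; lower values mean less growth of the strain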
Settings: growth OD

Measured: normalized growth

O=S(=O)(O)CCS
active: S. cerevisiae deletion strains, locus YOR083W, strain WHI5, active compounds read low 0.888
inactive: S. cerevisiae deletion strains, locus YKL009W, strain mrt4, active compounds read low 1.02 | S. cerevisiae deletion strains, locus YKL068W, active compounds read low 0.993 | S. cerevisiae deletion strains, locus YKL085W, strain MDH1 (second series), active compounds read low 0.99 | S. cerevisiae deletion strains, locus YKL085W, strain MDH1, active compounds read low 0.99 | S. cerevisiae deletion strains, locus YKL160W, strain elf1, active compounds read low 0.941 | S. cerevisiae deletion strains, locus YKL190W, strain CNB1, active compounds read low 1.01 | S. cerevisiae deletion strains, locus YKR001C, strain vps1, active compounds read low 1.02 | S. cerevisiae deletion strains, locus YKR026C, strain gcn3, active compounds read low 0.996 | S. cerevisiae deletion strains, locus YKR091W, strain srl3, active compounds read low 0.98 | S. cerevisiae deletion strains, locus YLL001W, strain dnm1, active compounds read low 1 | S. cerevisiae deletion strains, locus YLL026W, active compounds read low 1.01 | S. cerevisiae deletion strains, locus YLL041C, strain sdh2, active compounds read low 1 | S. cerevisiae deletion strains, locus YLR027C, strain aat2, active compounds read low 0.997 | S. cerevisiae deletion strains, locus YLR039C, strain RIC1, active compounds read low 1.03 | S. cerevisiae deletion strains, locus YLR058C, strain SHM2, active compounds read low 1.02 | S. cerevisiae deletion strains, locus YLR102C, strain apc9, active compounds read low 0.992 | S. cerevisiae deletion strains, locus YLR113W, strain HOG1, active compounds read low 0.956 | S. cerevisiae deletion strains, locus YLR221C, strain rsa3, active compounds read low 1.03 | S. cerevisiae deletion strains, locus YLR258W, strain gsy2, active compounds read low 1 | S. cerevisiae deletion strains, locus YLR262C, strain YPT6 (second series), active compounds read low 1.01 | S. cerevisiae deletion strains, locus YLR262C, strain YPT6, active compounds read low 1.05 | S. cerevisiae deletion strains, locus YLR268W, strain sec22, active compounds read low 0.993 | S. cerevisiae deletion strains, locus YLR320W, strain mms22, active compounds read low 0.979 | S. cerevisiae deletion strains, locus YLR330W, strain CHS5, active compounds read low 1.02 | S. cerevisiae deletion strains, locus YLR342W, strain FKS1 (second series), active compounds read low 0.989 | S. cerevisiae deletion strains, locus YLR342W, strain FKS1, active compounds read low 0.965 | S. cerevisiae deletion strains, locus YLR357W, strain rsc2, active compounds read low 0.912 | S. cerevisiae deletion strains, locus YLR370C, strain arc18, active compounds read low 0.98 | S. cerevisiae deletion strains, locus YLR371W, strain rom2, active compounds read low 0.996 | S. cerevisiae deletion strains, locus YLR384C, strain iki3, active compounds read low 0.97 | S. cerevisiae deletion strains, locus YLR418C, strain cdc73, active compounds read low 0.976 | S. cerevisiae deletion strains, locus YML016C, strain PPZ1, active compounds read low 1.01 | S. cerevisiae deletion strains, locus YML032C, strain rad52, active compounds read low 0.992 | S. cerevisiae deletion strains, locus YML120C, strain ndi1, active compounds read low 0.993 | S. cerevisiae deletion strains, locus YML124C, strain tub3, active compounds read low 0.994 | S. cerevisiae deletion strains, locus YMR058W, strain fet3, active compounds read low 1.01 | S. cerevisiae deletion strains, locus YMR078C, strain ctf18, active compounds read low 0.991 | S. cerevisiae deletion strains, locus YMR125W, strain sto1, active compounds read low 0.961 | S. cerevisiae deletion strains, locus YMR129W, active compounds read low 0.988 | S. cerevisiae deletion strains, locus YMR205C, strain PFK2, active compounds read low 1.01 | S. cerevisiae deletion strains, locus YMR223W, strain ubp8, active compounds read low 0.987 | S. cerevisiae deletion strains, locus YMR231W, strain pep5, active compounds read low 0.978 | S. cerevisiae deletion strains, locus YMR307W, strain GAS1, active compounds read low 1 | S. cerevisiae deletion strains, locus YNL067W, strain RPL9B, active compounds read low 1.03 | S. cerevisiae deletion strains, locus YNL071W, strain lat1, active compounds read low 0.996 | S. cerevisiae deletion strains, locus YNL153C, strain GIM3, active compounds read low 1.04 | S. cerevisiae deletion strains, locus YNL183C, strain NPR1, active compounds read low 0.933 | S. cerevisiae deletion strains, locus YNL209W, strain ssb2, active compounds read low 0.981 | S. cerevisiae deletion strains, locus YNL233W, strain BNI4, active compounds read low 1.02 | S. cerevisiae deletion strains, locus YNL248C, strain rpa49, active compounds read low 0.947 | S. cerevisiae deletion strains, locus YNL250W, strain rad50, active compounds read low 0.987 | S. cerevisiae deletion strains, locus YNL271C, strain bni1, active compounds read low 0.981 | S. cerevisiae deletion strains, locus YNL298W, strain CLA4, active compounds read low 0.982 | S. cerevisiae deletion strains, locus YNL307C, strain MCK1, active compounds read low 0.984 | S. cerevisiae deletion strains, locus YNL322C, strain KRE1 (second series), active compounds read low 0.967 | S. cerevisiae deletion strains, locus YNL322C, strain KRE1, active compounds read low 1.01 | S. cerevisiae deletion strains, locus YNR049C, strain mso1, active compounds read low 0.964 | S. cerevisiae deletion strains, locus YNR052C, strain pop2, active compounds read low 0.995 | S. cerevisiae deletion strains, locus YOL006C, strain TOP1, active compounds read low 1.07 | S. cerevisiae deletion strains, locus YOL012C, strain htz1 1.22 | S. cerevisiae deletion strains, locus YOL147C, strain pex11, active compounds read low 0.989 | S. cerevisiae deletion strains, locus YOR001W, strain rrp6, active compounds read low 0.996 | S. cerevisiae deletion strains, locus YOR061W, strain CKA2, active compounds read low 1.02 | S. cerevisiae deletion strains, locus YOR069W, strain VPS5, active compounds read low 1.01 | S. cerevisiae deletion strains, locus YOR070C, strain gyp1, active compounds read low 0.988 | S. cerevisiae deletion strains, locus YOR080W, strain dia2, active compounds read low 0.964 | S. cerevisiae deletion strains, locus YOR106W, strain vam3, active compounds read low 0.982 | S. cerevisiae deletion strains, locus YOR136W, strain idh2, active compounds read low 0.994 | S. cerevisiae deletion strains, locus YOR144C, strain elg1, active compounds read low 0.993 | S. cerevisiae deletion strains, locus YOR184W, strain ser1, active compounds read low 0.983 | S. cerevisiae deletion strains, locus YOR231W, strain MKK1, active compounds read low 0.974 | S. cerevisiae deletion strains, locus YOR265W, strain rbl2, active compounds read low 0.999 | S. cerevisiae deletion strains, locus YOR270C, strain vph1, active compounds read low 0.939 | S. cerevisiae deletion strains, locus YOR290C, strain snf2, active compounds read low 0.974 | S. cerevisiae deletion strains, locus YOR316C, strain cot1, active compounds read low 0.988 | S. cerevisiae deletion strains, locus YPL051W, strain arl3, active compounds read low 0.991 | S. cerevisiae deletion strains, locus YPL055C, strain LGE1, active compounds read low 1.07 | S. cerevisiae deletion strains, locus YPL078C, strain atp4, active compounds read low 0.969 | S. cerevisiae deletion strains, locus YPL106C, strain sse1, active compounds read low 0.96 | S. cerevisiae deletion strains, locus YPL240C, strain hsp82, active compounds read low 0.994 | S. cerevisiae deletion strains, locus YPL241C, strain CIN2, active compounds read low 1.01 | S. cerevisiae deletion strains, locus YPL256C, strain CLN2, active compounds read low 0.997 | S. cerevisiae deletion strains, locus YPR119W, strain clb2, active compounds read low 0.99 | S. cerevisiae deletion strains, locus YPR141C, strain kar3, active compounds read low 0.987 | S. cerevisiae deletion strains, locus YPR163C, strain tif3, active compounds read low 0.99 | S. cerevisiae deletion strains, locus YPR167C, strain met16, active compounds read low 0.98 | S. cerevisiae deletion strains, strain wtn01, active compounds read low 0.981 | S. cerevisiae strains, strain wild type, active compounds read low 1.01
